Common to all, as to experiment: DAPPL (digital affinity profiling via proximity ligation, sequencing); 10 mM Tris-HCl pH 7.5, 50 mM NaCl, 1 mM DTT, 4% glycerol, room temperature, 30 min; GST-TFs on glutathione beads, 16-mer random dsDNA library, 0.1% formaldehyde crosslink after washing; high values mean tight binding
One assay deals with T1, FEV (Homo sapiens, UniProt Q99581 1-238).
T1 sequence: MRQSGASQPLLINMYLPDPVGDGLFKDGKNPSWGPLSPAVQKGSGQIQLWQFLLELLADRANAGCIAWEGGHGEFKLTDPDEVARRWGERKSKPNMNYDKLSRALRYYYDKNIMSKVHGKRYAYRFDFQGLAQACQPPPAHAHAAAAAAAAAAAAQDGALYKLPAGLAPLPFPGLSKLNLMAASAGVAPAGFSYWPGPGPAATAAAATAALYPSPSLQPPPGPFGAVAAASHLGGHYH
As to conditions: protein: recombinant; tags: N-terminal GST; dsDNA, one strand shown. In outline: (§1)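 In yeast, human transcription factors were expressed with a GST fusion, then pulled down on glutathione beads and given DNA barcodes. Pooled with a tag-only sample, they were exposed to 200 nmole of a 16-mer random double-stranded DNA library (Tris/NaCl/DTT/glycerol buffer, room temperature, 30 min), washed, crosslinked with 0.1% formaldehyde, proximity-ligated using BsaI/T4 ligase for 1 h at 37 °C, PCR-amplified and read on an Illumina NextSeq500. Each hexamer's frequency of reads for a factor, divided by the matching frequency for the tag-only sample, gives the binding signal.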

In the next assay the target is ETV5 (Homo sapiens, UniProt P41161 1-510). The following applies: protein: recombinant; tags: N-terminal GST; dsDNA, one strand shown. The method in brief: as §1
Another assay addresses HSF1 (Homo sapiens, UniProt Q00613 1-529). The following applies: protein: recombinant; tags: N-terminal GST; chain copies: 3; dsDNA, one strand shown. The method in brief: as §1
The target of another assay is T2, SPIC (Homo sapiens, UniProt Q8N5J4 1-248).
T2 sequence: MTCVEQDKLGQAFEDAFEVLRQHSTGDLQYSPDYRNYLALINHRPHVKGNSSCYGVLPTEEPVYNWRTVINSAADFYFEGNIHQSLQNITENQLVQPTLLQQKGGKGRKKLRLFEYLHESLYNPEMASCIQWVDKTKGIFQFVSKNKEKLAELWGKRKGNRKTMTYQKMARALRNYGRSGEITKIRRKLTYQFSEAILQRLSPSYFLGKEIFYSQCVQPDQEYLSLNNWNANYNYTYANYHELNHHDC
As to conditions: protein: recombinant; tags: N-terminal GST; dsDNA, one strand shown. The method in brief:
as §1

Another assay addresses ELF4 (Homo sapiens, UniProt Q99607 1-663). The following applies: protein: recombinant; tags: N-terminal GST; dsDNA, one strand shown. In outline:
as §1

In a further assay the target is T3, ELK4 (Homo sapiens, UniProt P28324-2 1-405).
T3 sequence: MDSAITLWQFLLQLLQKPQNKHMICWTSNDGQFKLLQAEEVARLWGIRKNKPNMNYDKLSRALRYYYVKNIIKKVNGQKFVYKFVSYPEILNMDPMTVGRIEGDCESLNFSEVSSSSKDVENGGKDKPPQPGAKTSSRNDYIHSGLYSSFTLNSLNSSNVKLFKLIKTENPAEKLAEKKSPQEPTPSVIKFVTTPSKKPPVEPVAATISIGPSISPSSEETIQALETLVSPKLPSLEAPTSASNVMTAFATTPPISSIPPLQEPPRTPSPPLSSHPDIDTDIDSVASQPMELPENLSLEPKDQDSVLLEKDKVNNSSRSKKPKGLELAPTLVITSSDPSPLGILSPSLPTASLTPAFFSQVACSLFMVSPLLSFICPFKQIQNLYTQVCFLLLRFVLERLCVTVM
As to conditions: protein: recombinant; tags: N-terminal GST; dsDNA, one strand shown. In outline: as §1

In another assay the target is T4, ETV2 (Homo sapiens, UniProt O00321 1-342).
T4 sequence: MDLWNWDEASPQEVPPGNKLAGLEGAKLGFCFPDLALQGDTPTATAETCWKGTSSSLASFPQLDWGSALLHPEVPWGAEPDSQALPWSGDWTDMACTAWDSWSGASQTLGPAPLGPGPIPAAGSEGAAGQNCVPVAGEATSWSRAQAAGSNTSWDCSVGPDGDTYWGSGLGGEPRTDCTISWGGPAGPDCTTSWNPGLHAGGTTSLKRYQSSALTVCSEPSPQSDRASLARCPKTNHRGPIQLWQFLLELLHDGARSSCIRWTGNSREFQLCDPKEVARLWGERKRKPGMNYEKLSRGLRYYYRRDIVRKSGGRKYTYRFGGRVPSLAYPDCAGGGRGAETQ
As to conditions: protein: recombinant; tags: N-terminal GST; dsDNA, one strand shown. The method in brief:
as §1

A further assay addresses T5, ELF3 (Homo sapiens, UniProt P78545 1-371).
T5 sequence: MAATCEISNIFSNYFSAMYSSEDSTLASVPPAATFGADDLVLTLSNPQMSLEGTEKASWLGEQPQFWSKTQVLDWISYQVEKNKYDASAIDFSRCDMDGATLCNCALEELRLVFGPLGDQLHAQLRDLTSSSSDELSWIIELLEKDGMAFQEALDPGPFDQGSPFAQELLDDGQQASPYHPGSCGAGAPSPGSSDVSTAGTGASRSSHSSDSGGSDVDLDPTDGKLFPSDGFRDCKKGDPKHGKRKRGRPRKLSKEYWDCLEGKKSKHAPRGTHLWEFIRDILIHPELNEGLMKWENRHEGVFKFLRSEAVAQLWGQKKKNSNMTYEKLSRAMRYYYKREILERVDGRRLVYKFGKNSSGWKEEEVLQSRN
As to conditions: protein: recombinant; tags: N-terminal GST; dsDNA, one strand shown. The method in brief:
as §1

For the next assay, the target named is CRX (Homo sapiens, UniProt O43186 1-299). The following applies: protein: recombinant; tags: N-terminal GST; dsDNA, one strand shown. In outline: as §1
Another assay deals with ETV1 (Homo sapiens, UniProt P50549 1-477). As to conditions: protein: recombinant; tags: N-terminal GST; dsDNA, one strand shown. In outline: as §1
In the next assay the target is T6, ERF (Homo sapiens, UniProt P50548 1-548).
T6 sequence: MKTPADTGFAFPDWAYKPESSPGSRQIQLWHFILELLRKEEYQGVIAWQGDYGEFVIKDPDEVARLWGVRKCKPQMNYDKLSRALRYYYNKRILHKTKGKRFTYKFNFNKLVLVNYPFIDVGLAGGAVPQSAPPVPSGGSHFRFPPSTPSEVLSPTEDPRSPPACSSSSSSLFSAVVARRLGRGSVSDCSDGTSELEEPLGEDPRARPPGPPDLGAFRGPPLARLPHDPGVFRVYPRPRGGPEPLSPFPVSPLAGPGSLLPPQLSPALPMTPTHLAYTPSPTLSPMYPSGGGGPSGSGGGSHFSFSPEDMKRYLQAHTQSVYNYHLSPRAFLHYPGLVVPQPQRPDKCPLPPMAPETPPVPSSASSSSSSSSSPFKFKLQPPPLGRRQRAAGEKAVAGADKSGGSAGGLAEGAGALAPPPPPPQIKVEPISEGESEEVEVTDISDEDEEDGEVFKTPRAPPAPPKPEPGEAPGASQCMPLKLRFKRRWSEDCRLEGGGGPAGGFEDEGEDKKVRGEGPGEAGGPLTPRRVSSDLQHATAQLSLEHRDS
As to conditions: protein: recombinant; tags: N-terminal GST; dsDNA, one strand shown. The method in brief:
as §1

A further assay deals with T7, ETV3L (Homo sapiens, UniProt Q6ZN32 1-361).
T7 sequence: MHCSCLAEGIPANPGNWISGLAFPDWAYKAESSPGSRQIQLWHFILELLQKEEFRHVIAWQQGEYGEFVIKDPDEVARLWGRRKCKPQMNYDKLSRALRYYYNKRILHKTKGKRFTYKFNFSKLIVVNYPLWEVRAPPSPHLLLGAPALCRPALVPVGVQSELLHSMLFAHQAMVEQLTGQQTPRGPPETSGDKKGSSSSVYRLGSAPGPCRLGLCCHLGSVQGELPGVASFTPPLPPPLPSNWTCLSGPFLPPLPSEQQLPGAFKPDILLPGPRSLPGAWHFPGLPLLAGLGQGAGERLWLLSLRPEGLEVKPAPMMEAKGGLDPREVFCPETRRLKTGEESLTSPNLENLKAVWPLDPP
The following applies: protein: recombinant; tags: N-terminal GST; dsDNA, one strand shown. In outline: as §1

For another assay, the target named is T8, ETS2 (Homo sapiens, UniProt P15036 1-469).
T8 sequence: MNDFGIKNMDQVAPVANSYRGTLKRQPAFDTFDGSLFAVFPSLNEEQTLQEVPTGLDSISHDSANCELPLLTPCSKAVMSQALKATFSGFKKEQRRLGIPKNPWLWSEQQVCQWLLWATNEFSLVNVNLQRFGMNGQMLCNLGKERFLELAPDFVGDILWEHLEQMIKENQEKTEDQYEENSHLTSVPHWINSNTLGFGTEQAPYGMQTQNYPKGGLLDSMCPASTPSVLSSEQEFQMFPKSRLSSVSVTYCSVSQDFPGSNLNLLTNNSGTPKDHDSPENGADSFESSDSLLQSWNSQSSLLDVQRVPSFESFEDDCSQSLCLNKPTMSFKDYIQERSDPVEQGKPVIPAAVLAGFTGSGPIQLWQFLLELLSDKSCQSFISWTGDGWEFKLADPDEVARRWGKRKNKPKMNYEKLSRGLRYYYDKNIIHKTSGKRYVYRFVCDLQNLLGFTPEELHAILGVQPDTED
As to conditions: protein: recombinant; tags: N-terminal GST; dsDNA, one strand shown. In outline: as §1

Another assay concerns the target T9, SPDEF (Homo sapiens, UniProt O95238 1-335).
T9 sequence: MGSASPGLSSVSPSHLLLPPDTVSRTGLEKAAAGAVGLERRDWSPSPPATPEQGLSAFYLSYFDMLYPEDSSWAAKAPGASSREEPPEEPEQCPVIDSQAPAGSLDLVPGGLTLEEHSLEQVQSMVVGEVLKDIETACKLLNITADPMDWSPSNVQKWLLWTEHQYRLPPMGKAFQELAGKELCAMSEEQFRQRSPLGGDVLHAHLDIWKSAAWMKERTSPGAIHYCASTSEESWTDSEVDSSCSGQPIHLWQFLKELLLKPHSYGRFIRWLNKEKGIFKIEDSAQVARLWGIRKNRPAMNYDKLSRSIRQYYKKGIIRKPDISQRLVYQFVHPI
The following applies: protein: recombinant; tags: N-terminal GST; dsDNA, one strand shown. In outline: as §1

The next assay concerns the target T10, ETV7 (Homo sapiens, UniProt Q9Y603 1-341).
T10 sequence: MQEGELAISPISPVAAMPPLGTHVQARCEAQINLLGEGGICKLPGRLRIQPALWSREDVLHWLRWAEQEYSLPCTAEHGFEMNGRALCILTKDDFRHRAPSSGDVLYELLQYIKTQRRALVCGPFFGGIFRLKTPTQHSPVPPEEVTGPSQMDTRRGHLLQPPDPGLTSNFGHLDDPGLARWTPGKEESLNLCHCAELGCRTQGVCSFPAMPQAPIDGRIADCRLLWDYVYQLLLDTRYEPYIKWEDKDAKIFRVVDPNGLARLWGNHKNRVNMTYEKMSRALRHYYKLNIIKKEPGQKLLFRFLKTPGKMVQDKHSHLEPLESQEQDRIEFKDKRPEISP
As to conditions: protein: recombinant; tags: N-terminal GST; dsDNA, one strand shown. The method in brief: as §1

The target of the next assay is T11, ELF5 (Homo sapiens, UniProt Q9UKW6-2 1-255).
T11 sequence: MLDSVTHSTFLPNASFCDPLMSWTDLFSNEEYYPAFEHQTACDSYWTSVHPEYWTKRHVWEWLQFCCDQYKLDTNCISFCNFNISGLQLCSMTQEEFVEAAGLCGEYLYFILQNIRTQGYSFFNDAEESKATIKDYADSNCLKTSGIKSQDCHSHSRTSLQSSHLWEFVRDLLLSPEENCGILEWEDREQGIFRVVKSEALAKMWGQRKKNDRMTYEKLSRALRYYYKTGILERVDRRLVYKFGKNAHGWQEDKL
The following applies: protein: recombinant; tags: N-terminal GST; dsDNA, one strand shown. The method in brief:
as §1

The target of the next assay is T12, ETV3 (Homo sapiens, UniProt P41162-2 1-143).
T12 sequence: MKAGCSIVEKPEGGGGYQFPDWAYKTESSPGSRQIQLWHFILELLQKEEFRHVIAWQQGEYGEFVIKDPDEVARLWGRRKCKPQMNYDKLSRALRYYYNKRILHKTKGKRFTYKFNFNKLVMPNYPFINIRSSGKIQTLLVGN
The following applies: protein: recombinant; tags: N-terminal GST; dsDNA, one strand shown. The method in brief: as §1

A further assay addresses ETV6 (Homo sapiens, UniProt P41212 1-452). The following applies: protein: recombinant; tags: N-terminal GST; dsDNA, one strand shown. The method in brief: as §1

Sequence of ELF4 (Q99607 whole entry): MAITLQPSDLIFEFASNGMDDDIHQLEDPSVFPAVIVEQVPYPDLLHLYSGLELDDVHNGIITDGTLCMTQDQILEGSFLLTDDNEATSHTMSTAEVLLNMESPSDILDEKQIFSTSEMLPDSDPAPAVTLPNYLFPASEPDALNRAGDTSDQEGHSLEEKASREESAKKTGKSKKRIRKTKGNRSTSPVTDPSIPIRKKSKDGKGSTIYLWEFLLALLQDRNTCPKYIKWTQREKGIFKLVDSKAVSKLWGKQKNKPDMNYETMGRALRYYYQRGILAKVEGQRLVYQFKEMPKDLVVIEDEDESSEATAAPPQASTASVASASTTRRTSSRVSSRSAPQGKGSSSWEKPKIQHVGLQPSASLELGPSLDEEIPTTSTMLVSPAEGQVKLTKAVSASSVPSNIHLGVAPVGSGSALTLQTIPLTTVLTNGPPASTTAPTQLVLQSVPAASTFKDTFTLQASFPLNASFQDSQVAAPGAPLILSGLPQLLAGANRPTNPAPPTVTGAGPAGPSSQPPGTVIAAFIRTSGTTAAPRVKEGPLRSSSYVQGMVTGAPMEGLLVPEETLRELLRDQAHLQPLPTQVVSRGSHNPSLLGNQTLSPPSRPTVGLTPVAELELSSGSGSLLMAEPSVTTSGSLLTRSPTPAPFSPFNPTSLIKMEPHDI
Sequence of HSF1 (Q00613 whole entry): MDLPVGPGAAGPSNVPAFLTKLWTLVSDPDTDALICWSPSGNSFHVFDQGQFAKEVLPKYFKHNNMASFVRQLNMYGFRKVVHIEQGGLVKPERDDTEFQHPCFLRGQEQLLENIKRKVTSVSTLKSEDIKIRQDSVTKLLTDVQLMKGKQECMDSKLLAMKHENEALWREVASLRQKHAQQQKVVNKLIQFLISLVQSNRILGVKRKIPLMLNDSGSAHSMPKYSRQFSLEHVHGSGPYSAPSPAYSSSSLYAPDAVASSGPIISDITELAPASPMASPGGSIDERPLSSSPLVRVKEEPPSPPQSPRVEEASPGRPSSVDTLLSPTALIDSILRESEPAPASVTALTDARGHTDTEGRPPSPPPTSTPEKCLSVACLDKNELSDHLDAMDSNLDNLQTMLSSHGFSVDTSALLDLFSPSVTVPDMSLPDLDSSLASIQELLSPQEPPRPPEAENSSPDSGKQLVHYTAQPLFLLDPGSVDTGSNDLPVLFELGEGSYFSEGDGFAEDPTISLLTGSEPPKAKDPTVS
Sequence of CRX (O43186 whole entry): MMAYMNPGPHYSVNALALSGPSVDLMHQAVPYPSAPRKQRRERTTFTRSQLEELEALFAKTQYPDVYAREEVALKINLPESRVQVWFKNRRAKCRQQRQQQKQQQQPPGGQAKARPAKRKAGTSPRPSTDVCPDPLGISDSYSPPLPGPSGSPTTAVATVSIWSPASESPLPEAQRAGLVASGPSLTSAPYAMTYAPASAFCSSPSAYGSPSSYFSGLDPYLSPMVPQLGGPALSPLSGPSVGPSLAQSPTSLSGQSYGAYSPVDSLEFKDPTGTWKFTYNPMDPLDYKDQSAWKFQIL
Sequence of ETV1 (P50549 whole entry): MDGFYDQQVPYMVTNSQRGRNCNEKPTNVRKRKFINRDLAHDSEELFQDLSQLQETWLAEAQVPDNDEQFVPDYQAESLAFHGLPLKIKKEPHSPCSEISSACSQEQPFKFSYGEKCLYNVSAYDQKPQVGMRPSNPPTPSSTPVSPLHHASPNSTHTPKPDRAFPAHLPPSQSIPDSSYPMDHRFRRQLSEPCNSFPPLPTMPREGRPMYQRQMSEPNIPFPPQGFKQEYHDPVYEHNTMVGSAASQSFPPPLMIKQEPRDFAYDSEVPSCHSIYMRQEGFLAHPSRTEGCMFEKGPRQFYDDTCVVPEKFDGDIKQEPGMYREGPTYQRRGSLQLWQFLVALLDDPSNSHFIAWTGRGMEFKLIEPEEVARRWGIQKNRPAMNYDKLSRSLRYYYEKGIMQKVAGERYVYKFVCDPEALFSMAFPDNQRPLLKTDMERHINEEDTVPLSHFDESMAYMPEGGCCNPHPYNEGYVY
Sequence of ETV5 (P41161 whole entry): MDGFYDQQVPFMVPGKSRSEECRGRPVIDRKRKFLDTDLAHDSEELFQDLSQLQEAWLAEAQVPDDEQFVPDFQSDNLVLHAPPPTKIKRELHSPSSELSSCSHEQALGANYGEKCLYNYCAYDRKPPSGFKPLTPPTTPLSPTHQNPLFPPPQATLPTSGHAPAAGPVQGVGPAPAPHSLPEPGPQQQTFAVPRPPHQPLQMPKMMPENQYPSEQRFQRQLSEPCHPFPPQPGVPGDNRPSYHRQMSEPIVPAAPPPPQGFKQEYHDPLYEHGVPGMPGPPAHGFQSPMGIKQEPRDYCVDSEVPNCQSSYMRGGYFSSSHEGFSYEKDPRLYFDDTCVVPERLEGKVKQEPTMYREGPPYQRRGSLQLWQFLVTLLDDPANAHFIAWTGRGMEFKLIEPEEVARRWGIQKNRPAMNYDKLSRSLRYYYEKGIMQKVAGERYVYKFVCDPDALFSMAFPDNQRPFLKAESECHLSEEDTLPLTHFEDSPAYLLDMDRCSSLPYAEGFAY
Sequence of ETV6 (P41212 whole entry): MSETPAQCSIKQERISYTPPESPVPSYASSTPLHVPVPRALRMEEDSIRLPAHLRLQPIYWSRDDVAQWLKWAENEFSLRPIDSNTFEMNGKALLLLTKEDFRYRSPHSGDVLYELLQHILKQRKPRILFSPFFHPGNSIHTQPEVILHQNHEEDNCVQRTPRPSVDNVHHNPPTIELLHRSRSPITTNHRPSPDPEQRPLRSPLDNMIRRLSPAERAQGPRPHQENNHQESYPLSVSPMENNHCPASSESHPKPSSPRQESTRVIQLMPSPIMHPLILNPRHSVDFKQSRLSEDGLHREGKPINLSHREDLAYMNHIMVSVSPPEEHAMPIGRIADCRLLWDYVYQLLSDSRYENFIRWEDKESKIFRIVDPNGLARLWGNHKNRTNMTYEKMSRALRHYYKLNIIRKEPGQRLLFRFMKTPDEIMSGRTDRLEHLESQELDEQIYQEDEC

Turning to TTTGCG, the binding signal with FEV is 1.13 fold enrichment (6-mer frequency, TF over GST control); with ETV5 it was 1.29 fold enrichment (6-mer frequency, TF over GST control); with HSF1, 1.3 fold enrichment (6-mer frequency, TF over GST control); in the assay with SPIC, 1.37 fold enrichment (6-mer frequency, TF over GST control); with ELF4, 1.21 fold enrichment (6-mer frequency, TF over GST control); with ELK4, 1.03 fold enrichment (6-mer frequency, TF over GST control). Besides, the binding signal with ETV2 is 1.13 fold enrichment (6-mer frequency, TF over GST control); in the assay with ELF3 it was 1.3 fold enrichment (6-mer frequency, TF over GST control); in the assay with CRX it was 1.31 fold enrichment (6-mer frequency, TF over GST control); in the assay with ETV1 it was 1.34 fold enrichment (6-mer frequency, TF over GST control); with ERF, 1.36 fold enrichment (6-mer frequency, TF over GST control); with ETV3L, 1.16 fold enrichment (6-mer frequency, TF over GST control). For the same sequence, the binding signal with ETS2 is 1.21 fold enrichment (6-mer frequency, TF over GST control); with SPDEF it was 1.2 fold enrichment (6-mer frequency, TF over GST control); with ETV7, 1.11 fold enrichment (6-mer frequency, TF over GST control); with ELF5, 1.16 fold enrichment (6-mer frequency, TF over GST control); in the assay with ETV3, 1.17 fold enrichment (6-mer frequency, TF over GST control); with ETV6, 1.29 fold enrichment (6-mer frequency, TF over GST control).

For the origin of these results see PMC7862700, “An all-to-all approach to the identification of sequence-specific readers for epigenetic DNA modifications on cytosine”.
